Screens deposited in PubChem by The Scripps Research Institute Molecular Screening Center.
PP1 inh – counter-screen for PP5 inhibitors: inhibitors of human PP1-alpha; inhibition, % at 6.7 µM; P62136; purified PP1alpha, OMFP fluorescence; 320,000 tested, 0.9% active; AID 2235;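 active = inhibition above the mean inhibition of all tested compounds plus 3 SD, computed separately for each screening campaign, cut at about 15% in these data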
Target sequence (P62136 whole entry, looked up): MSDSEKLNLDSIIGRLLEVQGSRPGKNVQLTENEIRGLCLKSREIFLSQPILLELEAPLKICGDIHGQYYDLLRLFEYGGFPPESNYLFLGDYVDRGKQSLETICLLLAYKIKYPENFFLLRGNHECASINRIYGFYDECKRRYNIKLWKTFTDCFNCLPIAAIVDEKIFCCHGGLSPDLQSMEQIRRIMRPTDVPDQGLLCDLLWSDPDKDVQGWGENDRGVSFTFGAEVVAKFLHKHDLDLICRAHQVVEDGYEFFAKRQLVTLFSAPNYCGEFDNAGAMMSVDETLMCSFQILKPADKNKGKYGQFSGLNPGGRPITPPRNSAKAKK
ZTA DNA inh – blocks Epstein-Barr virus ZTA, an EBNA-1 counter-screen; P03206; ZTA-DNA binding, fluorescence polarization; inhibition, % at 11 µM; 320,000 tested, 0.15% active; AID 2234; in the data active = inhibition above about 33%
Target sequence (P03206 whole entry, looked up): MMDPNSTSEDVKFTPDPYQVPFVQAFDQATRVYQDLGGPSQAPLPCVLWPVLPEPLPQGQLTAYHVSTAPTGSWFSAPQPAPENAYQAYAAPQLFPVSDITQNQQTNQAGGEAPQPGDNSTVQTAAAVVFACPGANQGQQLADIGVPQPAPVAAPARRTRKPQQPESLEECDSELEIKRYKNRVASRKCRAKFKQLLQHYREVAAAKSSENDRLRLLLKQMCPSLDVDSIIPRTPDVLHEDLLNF
EBNA-1 inh – blocks EBNA-1 binding to DNA; AID 1950; inhibition, % at 14.8 µM; 300,000 tested, 0.34% active; EBNA-1 DNA binding, fluorescence polarization; in the data active = inhibition above about 28%
MsrA inhibitor – inhibitors of bovine MsrA. purified bovine MsrA, absorbance read-out. inhibition, % at 15.5 µM. 360,000 tested, 0.75% active; in the data active = inhibition above about 4.5%;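 also: 0% = vehicle wells with enzyme and 100% = reference inhibitor wells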
PP5 inh – blocks human protein phosphatase 5 activity; 320,000 tested, 0.18% active; AID 1987; purified PP5c, OMFP substrate fluorescence; inhibition, % at 6.7 µM; P53041;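 active = inhibition above the campaign's mean inhibition across all tested compounds plus 3 SD, cut at about 9.5% in these data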;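 also: 0% = DMSO only and 100% = 100 µM cantharidin control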
bovine MsrA act – activators of bovine methionine sulfoxide reductase A | AID 602163 | 360,000 tested, 0.3% active | activation, % at 10.6 µM | purified bovine MsrA, absorbance read-out; in the data active = activation above about 7.5%;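 also: 0% = vehicle and 100% = reference activator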
MsrA activ conf – bovine methionine sulfoxide reductase A activation confirmed | shares compounds with bovine MsrA act | purified bovine MsrA, absorbance read-out | activation, % at 10.6 µM | 1,000 tested, 12% active; in the data active = activation above about 4%;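 also: enzyme coupled to thioredoxin and thioredoxin reductase with NADPH; 0% = vehicle wells and 100% = reference activator wells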
* = called active by the depositor. In the library only some 2.3% were active in any assay of this set; here they are far more common.

CC(C)C(=O)Nc1ncc(C(F)(F)F)cc1Cl was read as PP1 inh -1, ZTA DNA inh -1, EBNA-1 inh -4, MsrA inhibitor 3, PP5 inh 0 and bovine MsrA act 3.
`Fc1cccc(Cl)c1CSc1ccc2nnc(-c3ccccn3)n2n1` gave PP1 inh 10, ZTA DNA inh -10, EBNA-1 inh -1, MsrA inhibitor 0, PP5 inh 2 and bovine MsrA act -2.
Screening COC(=O)c1cc(C)nc2c1c(C)nn2-c1ccccc1 returned PP1 inh -2, ZTA DNA inh -1, MsrA inhibitor 0, PP5 inh 4, bovine MsrA act 13* and MsrA activ conf 1.
Cc1ccc(-c2csc3ncn(CC(N)=O)c(=O)c23)cc1C was read as PP1 inh 1, ZTA DNA inh -13, EBNA-1 inh 5, MsrA inhibitor 1, PP5 inh 3 and bovine MsrA act -4.
Screening OCc1ccccc1SSc1ccccc1CO returned PP1 inh 2, ZTA DNA inh -4, EBNA-1 inh 6, MsrA inhibitor 1, PP5 inh 2, bovine MsrA act 11* and MsrA activ conf 6.4*.
Screening O=[N+]([O-])c1ccc(-[n+]2ccc3ccccc3c2)c([N+](=O)[O-])c1 returned PP1 inh 3, ZTA DNA inh 3, EBNA-1 inh 8, MsrA inhibitor 2, PP5 inh 2, bovine MsrA act 11* and MsrA activ conf 3.
For O=C(Nc1cccc([N+](=O)[O-])c1)c1ccc([N+](=O)[O-])o1 the results were MsrA inhibitor 2, bovine MsrA act 9.8* and MsrA activ conf 5.7*.
Screening CC(OC(=O)CNC(=O)C12CC3CC(CC(C3)C1)C2)C(=O)Nc1ccc(S(N)(=O)=O)cc1 (configuration not stated) returned PP1 inh -1, ZTA DNA inh -10, EBNA-1 inh -15, MsrA inhibitor 0, PP5 inh 5, bovine MsrA act 9.1* and MsrA activ conf 3.
CC1=C(C(=O)c2ccccc2)C(c2ccc(OC(F)F)cc2)NC(=S)N1 (configuration not stated) was read as PP1 inh 1, ZTA DNA inh 0, EBNA-1 inh -7, MsrA inhibitor 2, PP5 inh 5 and bovine MsrA act -3.
Screening COc1ccc2nc(N3C(=O)C(O)=C(C(=O)c4ccco4)C3c3ccc(OC)c(OC)c3)sc2c1 (configuration not stated) returned MsrA inhibitor 1 and bovine MsrA act -1.
Screening CC(C)c1ccc(OCCCN2CCC(C(O)(c3ccccc3)c3ccccc3)CC2)cc1 returned MsrA inhibitor -1.
`S=c1[nH]nc(-c2ccncc2)n1Cc1ccccc1` gave PP1 inh 0, ZTA DNA inh 11, EBNA-1 inh 1, MsrA inhibitor 1, PP5 inh -1, bovine MsrA act 8.5* and MsrA activ conf 1.
`OC12CCCCC1C(c1ccc3c(c1)OCO3)N(Cc1ccc(F)cc1)CC2` (configuration not stated) gave PP1 inh 6, ZTA DNA inh 17, EBNA-1 inh -5, MsrA inhibitor 0, PP5 inh 3, bovine MsrA act 9.5* and MsrA activ conf 0.
`COc1cccc(OC)c1OCCOc1ccc(C(=O)c2ccccc2)cc1` gave PP1 inh 0, ZTA DNA inh -3, EBNA-1 inh -6, MsrA inhibitor 0, PP5 inh 2, bovine MsrA act 18* and MsrA activ conf 1.
O=C(NCCOc1ccccc1F)c1ccc2c(=O)n3c(nc2c1)CCC3 was read as PP1 inh -2, ZTA DNA inh 8, MsrA inhibitor 0, PP5 inh -1 and bovine MsrA act -1.
`O=C(Cn1sc2ccccc2c1=O)Nc1ccccc1` gave MsrA inhibitor 0, bovine MsrA act 7.7* and MsrA activ conf 2.
For CCCNC(=O)CN1C(=O)COc2ccc(S(=O)(=O)N3CC(C)CC(C)C3)cc21 (configuration not stated) the results were PP1 inh -6, ZTA DNA inh -16, EBNA-1 inh -3, MsrA inhibitor -1, PP5 inh 4 and bovine MsrA act -1.
Screening Cc1[nH]c2ccccc2c1CC(=O)Nc1ccc(Nc2cccnc2)c(-c2ccc(Oc3ccccc3)cc2)c1 returned MsrA inhibitor 1.
`COc1ccc(C)cc1S(=O)(=O)Nc1cccc(SC)c1` gave PP1 inh -2, ZTA DNA inh -9, EBNA-1 inh -4, MsrA inhibitor 0, PP5 inh 1, bovine MsrA act 8.8* and MsrA activ conf -2.
Nn1cnnc1N/N=C/c1ccc(Cl)c([N+](=O)[O-])c1 was read as PP1 inh -2, ZTA DNA inh -6, EBNA-1 inh -20, MsrA inhibitor 1, PP5 inh 6, bovine MsrA act 18* and MsrA activ conf 1.
Screening CC1CCCCN1C(=O)CSc1nnc(-c2ccco2)n1C (configuration not stated) returned PP1 inh -2, ZTA DNA inh 12, EBNA-1 inh -13, MsrA inhibitor 1, PP5 inh 0, bovine MsrA act 26* and MsrA activ conf -1.
`C=CCNC(=O)c1nc2ccccc2s1` gave PP1 inh 0, ZTA DNA inh -9, EBNA-1 inh 6, MsrA inhibitor -1, PP5 inh -1, bovine MsrA act 9.6* and MsrA activ conf -1.
Screening COc1ccc(O)c(/C=N/NC(=O)CCC(=O)Nc2ccc(F)cc2)c1 returned PP1 inh -2, ZTA DNA inh -6, EBNA-1 inh -1, MsrA inhibitor 1, PP5 inh 0, bovine MsrA act 7.9* and MsrA activ conf -3.
Screening COC(=O)[C@]12C[C@H](CC(=O)NCc3cccc(C(F)(F)F)c3)C(=O)N(Cc3ccccc3)C1=C[C@H](C1CCCC1)O[C@@H]2C returned MsrA inhibitor 0.
`CCOC(=O)N1CCN(Cc2ccc(O)c3ncccc23)CC1` gave PP1 inh 3, ZTA DNA inh -9, EBNA-1 inh 2, MsrA inhibitor -1 and PP5 inh 2.
`O=C(NCCC(=O)N1CCC2(CC1)NCCc1[nH]cnc12)c1ccc(F)c(F)c1` gave PP1 inh -4, ZTA DNA inh -1, EBNA-1 inh 6, MsrA inhibitor 1, PP5 inh 0 and bovine MsrA act -5.
Screening CSc1nnc2c3c4c(sc3c(=O)n(-c3ccccc3)n12)CC(C)(C)OC4 returned PP1 inh -6, ZTA DNA inh -9, EBNA-1 inh -1, MsrA inhibitor 1, PP5 inh 0, bovine MsrA act 24* and MsrA activ conf -3.
CCCC(=O)NC(c1ccccc1OC)c1ccc2cccnc2c1O (configuration not stated) was read as PP1 inh -3, ZTA DNA inh -2, EBNA-1 inh -3, PP5 inh -1 and bovine MsrA act -2.
Screening COc1ccc(CNCc2ccc(C(F)(F)F)cc2)cc1OC returned PP1 inh 0, ZTA DNA inh -18, EBNA-1 inh -5, MsrA inhibitor 1, PP5 inh 0 and bovine MsrA act -1.
